Compounds without any hit were thinned out: in the full panel of roughly 83,000, 20% have a hit.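 48-hour exposure, single concentration, 96-well plates; percent growth endpoint where 0 means no net growth. Active: below 10.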 Active and inactive are the calls of the source.
Tests used:
Experiment in all cases: NCI-60 one-dose screen, 48 h (100 = growth as untreated, 0 = no growth, -100 = all killed)
Conditions in all cases: 10 µM unless noted
[1] = system: DU-145 prostate
[2] = system: K-562 leukemia
[3] = system: MALME-3M melanoma
[4] = system: MDA-MB-231 breast
[5] = system: SF-268 CNS
[6] = system: SF-295 CNS
[7] = system: SF-539 CNS
[8] = system: UACC-257 melanoma
[9] = system: HCT-15 colon
[10] = system: HT29 colon
[11] = system: SNB-75 CNS
[12] = system: SNB-19 CNS
[13] = system: U251 CNS
[14] = system: PC-3 prostate
[15] = system: SK-MEL-5 melanoma
[16] = system: UACC-62 melanoma
[17] = system: LOX IMVI melanoma
[18] = system: SK-MEL-28 melanoma
[19] = system: M14 melanoma
[20] = system: RXF 393 renal

Measured: growth

COc1c(N2CC3CCCNC3C2)c(F)cc2c(=O)c(C(=O)N/N=C/c3ccccc3)cn(C3CC3)c12 (centres undefined)
inactive: [1] 104% | [2] 54.1% | [3] 94.1% | [4] 94.9% | [5] 85.2% | [6] 104% | [7] 83.7% | [8] 106% | [9] 76.3% | [10] 72.6% | [11] 88.7% | [12] 101% | [13] 94.7% | [14] 86.9% | [15] 87.8% | [16] 105% | [17] 83.7% | [18] 94.3%

COc1ccc(NC(=O)CSc2nnc(-c3ccc4nc(-c5ccccc5)[nH]c4c3)o2)cc1
inactive: [1] 104% | [2] 84.2% | [3] 99.2% | [4] 97.1% | [5] 101% | [6] 102% | [7] 96.2% | [8] 106% | [9] 92.2% | [10] 108% | [11] 101% | [12] 102% | [13] 102% | [14] 105% | [15] 85.9% | [16] 95% | [17] 101% | [18] 99.7%

CCOC(=O)c1c(Nc2ccccc2)nn2c(-c3ccccc3)ccnc12
inactive: [1] 97.5% | [2] 63.8% | [3] 105% | [4] 82.4% | [5] 113% | [6] 92.9% | [7] 92.5% | [8] 112% | [19] 110% | [9] 63.3% | [10] 84.4% | [11] 67.1% | [12] 98.3% | [13] 90.8% | [14] 92.8% | [15] 78.5% | [16] 87.7% | [18] 101%

NC(N)=Nc1ccc(Oc2cccc(NC(N)=Nc3ccc(Cl)c(C(F)(F)F)c3)c2)cn1
inactive: [1] 63.7% | [2] 19.7% | [3] 57.9% | [4] 43.8% | [5] 19.6% | [6] 40.7% | [7] 36.6% | [8] 61.2% | [9] 85.8% | [10] 28.9% | [11] 69.3% | [12] 16.6% | [13] 25.6% | [14] 13.4% | [15] 31.9% | [16] 40.2% | [18] 61.6%
active: [17] -59.8%

CCCCCc1ccc(S(=O)(=O)Nc2cc(-c3csc(NC(=O)CN4CCN(CCO)CC4)n3)ccc2OC)cc1
active: [2] 2.84% | [3] -80.9% | [6] -23.1% | [7] -69.2% | [8] -31.4% | [9] -9.25% | [10] 4.51% | [13] 2.41% | [15] -88.8% | [16] -32.9% | [17] -82.5% | [18] -60.5%
inactive: [1] 49.1% | [4] 12.6% | [5] 59.8% | [11] 92.6% | [12] 31% | [14] 48%

COc1cc(-c2nc(SCCC(C)C)nc(NNC(=O)c3ccncc3)c2C#N)cc(OC)c1OC
inactive: [1] 79.1% | [2] 74.6% | [3] 105% | [4] 27.9% | [5] 56% | [6] 65.7% | [7] 71.6% | [8] 94.2% | [9] 78.1% | [10] 42.9% | [11] 27.1% | [12] 66% | [14] 78.6% | [15] 84.4% | [16] 38.1% | [17] 53.4% | [18] 85.8%
active: [20] -16.7%

COc1cc2c(cc1OC)C(Sc1ccc(C)cc1)c1c(nc(N)c(C#N)c1N)O2 (centres undefined)
active: [1] -83% | [2] 4.48% | [3] -70.7% | [4] -41.4% | [5] -54.5% | [6] -84.1% | [7] -86.3% | [8] -35.2% | [9] -74.3% | [10] -21.2% | [12] -68.9% | [13] -69.9% | [14] -71.1% | [15] -94.6% | [16] -45% | [17] -90.5% | [18] -80.3%
inactive: [11] 29%

O=C(NCCn1ccnc1)c1ccc(-c2nc3ccc4[nH]ncc4c3c3c2CCCC3)cc1
inactive: [1] 62.7% | [2] 24.1% | [3] 41.9% | [4] 66.1% | [5] 48% | [6] 77.1% | [7] 50.9% | [8] 92.9% | [9] 97.5% | [10] 88.4% | [11] 52.6% | [12] 55.6% | [13] 58.6% | [14] 47.6% | [15] 89.9% | [16] 28.8% | [17] 66.3% | [18] 62.4%

— PubChem BioAssay (NCI)
